In the library only some 21% were active in any assay of this set; here they are far more common.
Pf growth 48h – P. falciparum growth inhibition at 48 hours (one generation) | actives 5.9% (n = 310,000) | AID 504832 | P. falciparum luciferase growth in erythrocytes, 48 h | Potency, µM (top dose mostly 28.7 µM), inactives show at the top dose activity change, negative = inhibition, hits mostly inhibitors; also: potency is read from the fitted curve at half-maximal effect; % is scaled to controls: 0 for no effect and ±100 for the full control effect
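Cell-based growth assay: transgenic P. falciparum expressing firefly luciferase, cultured in red cells within RPMI 1640 containing 0.5% w/v Albumax, 24 mM bicarbonate and gentamycin. A drop in luciferase activity indicates inhibition.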
HCV inh – blocks hepatitis C virus | Potency, µM (doses to about 41.8 µM), without a hit: at the top dose activity change, negative = inhibition, most hits filed as inhibitors | actives 3.4% (n = 340,000) | Huh7.5.1 HCVcc-Cre infection, luciferase reporter, 44 h; also: potency is read from the fitted curve at half-maximal effect; % is scaled to controls: 0 for no effect and ±100 for the full control effect
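Compounds are dispensed onto cells plated 4 h earlier at 1,000 per well, with HCVcc-Cre virus (about 0.5 moi) added next. Following 44 h of culture, luminescent signal is measured for 15 sec after 15 min with substrate at room temperature.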
Cycloheximide cs – counter-screen for Shiga toxin inhibitors: cycloheximide protein synthesis inhibition | cell reporter, cycloheximide protein synthesis inhibition counterscreen | max response, % | actives 12% (n = 300,000) | AID 2314; in the data active = max response mostly above about 13%, no sharp cut-off; inactive = mostly below about 14%; also: read at 38.3 µM for the half of the compounds with a filed dose; 0% is about no effect
HCMV inh – human cytomegalovirus inhibition; HFF cells, HCMV-luciferase reporter, 72 h; hits give low values; activity change, negative = inhibition, % at 57.5 µM; actives 4.5% (n = 410,000); AID 1259415; in the data active = activity change below about -60%; inconclusive = no clear call, values can overlap the other calls; inactive = above about -39%; also: % is scaled to controls: 0 for no effect and ±100 for the full control effect
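Inhibition of viral replication was scored as loss of reporter luminescence in HFFs infected with HCMV-luciferase (MOI 1 PFU/cell) for 72 h; compounds tested at 2 doses, normalized to buffer and Salinomycin controls.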
Shiga toxin inh – blocks Shiga toxin action in Vero cells; inhibition, % at 38.7 µM; Vero cells, Shiga toxin protein synthesis inhibition reporter; actives 9.2% (n = 290,000); in the data active = inhibition mostly above about 28%, no sharp cut-off; inactive = mostly below about 43%; also: 0% is about no effect
Pf growth 96h – inhibits malaria parasite growth, 96 h; P. falciparum luciferase reporter growth, 96 h; Potency, µM (top dose mostly 28.7 µM), without a hit: at the highest dose activity change, negative = inhibition, usual class: inhibitors; actives 6.9% (n = 320,000); AID 504834; also: potency is read from the fitted curve at half-maximal effect; % is scaled to controls: 0 for no effect and ±100 for the full control effect
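Two parasite generations (96 h, 37 C, 5% CO2) of compound exposure in infected erythrocytes (0.05% parasitemia, 2% hematocrit). Luciferase-reporter P. falciparum; decreased luminescence indicates inhibited growth, aimed at apicoplast-acting delayed death.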
Starred values were filed as active, the others as inactive; ? = inconclusive; · = not tested or not shown; [ ] = dose if it differs, or a comment. Unless noted, calls follow the shape of the dose curve; as a rule, active = well fitted inhibition curve with a large enough effect; inconclusive = small, poorly fitted or top-dose-only effect, or another doubt; inactive = no such curve, though single readings can be large or run the other way.

SMILES | Pf growth 48h | HCV inh | Cycloheximide cs | HCMV inh | Shiga toxin inh | Pf growth 96h
Cc1cc(-c2ccc(C)c(S(=O)(=O)N3CCN(c4ccc([N+](=O)[O-])cc4)CC3)c2)on1 | ? | ? | -1.8 | -73.0* | -1.5 | ?
O=C(NC(=S)Nc1ccc(CN2CCOCC2)cc1)c1cc2ccccc2o1 | 14.3% | -8.7% | 5.7 | -70.2* | 20.5 | -7.3%[5.75 µM]
Cc1cccc(C(C)C)c1NC(=O)c1c(-c2ccccc2)noc1C | -1.0% | 14.5% | -2.8 | -62.4* | 5.3 | 1.9%
CCN(CC)S(=O)(=O)c1ccc(N2CCOCC2)c(NC(=O)c2ccc3ccccc3c2)c1 | ? | -3.2% | -4.0 | -36.2 | 13.6 | 11.7µM*
COc1ccc(NC(=O)CSc2nccn2Cc2ccco2)c(OC)c1 | 33.8% | -16.9% | 25.4* | -1.6 | 43.6* | 87.3%
NC(=O)CSc1nc(C2CC2)nc2sc3c(c12)CCCC3 | 151.3% | 11.5% | 19.1* | 142.6 | 47.4* | ?
COc1cc(OC)c(C(=O)Nc2ccc3ccccc3c2)cc1OC | 56.0% | -25.5% | 43.2* | · | 107.4* | 8.8%
COc1ccc(S(=O)(=O)N2Cc3ccccc3CC2C(=O)Nc2ccc(O)cc2)cc1OC (stereo not drawn) | ? | -14.6% | 8.1 | 24.9 | 13.8 | 3.7µM*
COc1ccc(N2CCN(c3nc(NCCc4ccc(OC)c(OC)c4)nc(OC)n3)CC2)cc1 | ? | 11.2µM* | -2.0 | -89.7* | -13.3 | ·
C#CC(C)OC(=O)Nc1cccc(Cl)c1 (stereo not drawn) | · | · | 32.0* | · | 41.0* | ·
COc1ccc(C2CCCN2C(=S)Nc2cccc(C)c2)cc1OC (stereo not drawn) | 11.7µM* | -21.0% | 6.9 | -35.8 | -5.4 | ?
COc1ccc(Oc2cccc(Cl)c2CNC(=O)CCC(=O)O)cc1 | 10.3% | -13.5% | -2.1 | -28.8 | -5.4 | 3.8%
Cc1cc([N+](=O)[O-])ccc1NC(=O)c1sc2ncn(CC(=O)N3CCOCC3)c(=O)c2c1C | ? | 6.7% | -0.8 | -35.7 | -3.4 | 14.7µM*
Cc1ccccc1Nc1ncnc2c1cnn2C | 10.6% | -7.1% | -4.1 | -21.9 | -5.4 | ?
O=C(Nc1ccc(Cn2cccn2)cc1)c1ccc(COc2ccc(Br)cc2)cc1 | 6.4% | 8.5% | -1.9 | 21.6 | 25.3 | ·
COc1cccc(CNc2nc3cc(-c4cccc(C(F)(F)F)c4)sc3c(=O)n2C)c1 | · | · | · | 18.3 | · | ·
COc1ccc(-c2noc(CNS(=O)(=O)c3ccc(NC(C)=O)cc3)n2)cc1OC | 17.8% | 14.2% | 10.5 | -27.2 | -5.6 | ?
NC(=O)c1cc(Cc2ccccc2)sc1NC(=O)c1ccco1 | 50.6% | ? | 47.1* | 25.5 | 78.4* | ·
O=C(O)/C=C/C(=O)c1c(-c2ccccc2)[nH]c2ccccc12 | 6.57µM* | 2.6% | -2.5 | 0.8 | -4.2 | 4.15µM*
CCOC(=O)c1cnc(SCC(=O)Nc2sc(C)c(C)c2C#N)nc1N | 5.8% | -10.1% | -4.6 | -64.4* | -13.1 | 0.7%
O=C(O)C1CCN(C(=O)COc2ccc3c(c2)oc(=O)c2ccccc23)CC1 | 14.6% | ? | -1.9 | 0.0 | -2.4 | 16.4%
Cc1nn(C)c(Oc2ccccc2)c1CCNC(=O)CCl | ? | -29.8% | -3.0 | -33.7 | -4.3 | 10.4µM*
COc1ccnc(Oc2ccccc2)c1C#N | 30.3% | 10.6% | -0.7 | ? | -15.8 | 0.0%
CC(=O)c1ccc(-c2cnc3c(NC=O)cc(-c4ccc(S(C)(=O)=O)cc4)cn23)cc1 | · | · | · | 25.1 | · | ·
CCNC(=O)c1cc2c(c(-c3cccc(-c4ccccc4F)c3)n1)[C@H](CCO)N(C(=O)CC)C2 | · | · | · | -27.1 | · | ·
SMILES | Pf growth 48h | HCV inh | Cycloheximide cs | HCMV inh | Shiga toxin inh | Pf growth 96h
CS(=O)(=O)N(CC(=O)N1CCc2ccccc2C1)c1ccccc1Br | -3.1% | 8.9% | -2.2 | 3.4 | -8.0 | 0.3%
CCc1c(C)nc(SCC(=O)N2CCN(c3ccccc3)CC2)[nH]c1=O | 27.3% | 29.2% | 7.7 | 32.2 | 1.3 | 0.0%
COc1ccc(CNC(=O)CN(c2ccc(C(C)=O)cc2)S(=O)(=O)c2ccc(C)cc2)cc1OC | · | -0.1% | · | -0.2 | · | ·
Cc1cc(NC(=O)CSc2nc(=O)n3cc(Cl)ccc3n2)no1 | ? | 6.7% | · | -97.5* | · | 12.4%
Cc1cc(C)c2c(c1)c(C)cc1nnc(SCC(=O)c3ccccc3)n12 | · | · | · | -18.8 | · | ·
O=C(CCc1ccccc1)NNC(=O)COc1ccccc1Cl | ? | 14.6% | 5.0 | 22.3 | -4.6 | 3.6%
CC1CN(S(=O)(=O)c2ccc(C(=O)Nc3nnc(-c4ccco4)o3)cc2)CC(C)O1 (stereo not drawn) | ? | 11.4% | -1.6 | -1.8 | -8.3 | ?
COc1cc(O)c(C(CC(=O)N2CCOCC2)c2ccc(N(C)C)cc2)c(OC)c1 (stereo not drawn) | ? | 12.2% | -4.6 | -11.7 | -5.1 | 79.3%
COc1ccccc1Cc1c(-c2cccc(Br)c2)nc2ccc(C)cn12 | · | · | · | 54.8 | · | ·
CCCCc1ccc(NC(=O)COC(=O)c2ccc3ncsc3c2)cc1 | · | · | · | 2.0 | · | ·
Cc1cccn2c(=O)c(C=C(C#N)C#N)c(N3CCN(C)CC3)nc12 | -3.3% | 19.5% | 0.9 | 53.9 | 13.8 | 7.38µM*
COc1ccc2cc3cc(C(=O)NCc4ccccn4)oc3nc2c1 | 6.57µM* | 3.4% | 11.4 | 6.6 | 38.3 | 0.0%
O=C(c1cnc(N2CCN(c3ccccn3)CC2)c2ccccc12)N1CCN(c2cccc(Cl)c2)CC1 | 9.28µM* | 5.01µM* | -0.6 | -94.1* | 16.4 | -18.3%
CC(C)(C)CN1CCNC[C@H]1Cc1cccc2ccccc12 | ? | ? | · | 61.6 | · | 9.28µM*
Cc1ccc(C)c(S(=O)(=O)N2CCN(C(=O)c3cncc(Br)c3)CC2)c1 | ? | -12.6% | -2.9 | 45.8 | -6.9 | -18.5%
O=C(Nc1nc2ccccc2[nH]1)C1CC1 | 83.2% | ? | 22.6* | -2.0 | 44.6 | 100.5%
CN(C)c1ccc(Nc2nc(-c3cccnc3)cs2)cc1 | · | -25.1% | 51.6* | 0.2 | 59.0* | ·
CC(=NNC(=O)c1ccncc1)c1ccc2ccccc2c1O | · | ? | · | -76.7* | · | ·
CC(C)(C)N(Cc1ccccc1)C(=O)COC(=O)c1ccc(S(=O)(=O)N2CCOCC2)cc1 | · | -5.9% | · | -11.9 | · | ·
CC1CCN(CCC(=O)Nc2ccc3c(c2)CCC3)CC1 | -2.4% | ? | -0.4 | -80.4* | 10.2 | -9.0%
CCOc1ccccc1NC(=O)c1sc2ncn(CC(=O)N3CCOCC3)c(=O)c2c1C | 7.6% | 1.0% | 1.0 | 6.8 | -5.4 | 6.1%
COc1ccc(C2CC(c3ccc(Cl)cc3)=NN2C(C)=O)cc1 (stereo not drawn) | 9.1% | ? | 34.2* | 55.8 | 29.6* | ?
CNC(=O)c1[nH]cnc1C(=O)Nc1ccc(Cl)cc1 | 5.9% | 6.2% | 28.0* | 62.5 | 40.3 | 30.9%
Cc1cc(C)c2c(NC(=O)c3ccccc3Cl)c(C(=O)NCc3ccc(Cl)cc3)sc2n1 | · | · | · | -38.3 | · | ·
CC(=O)N(c1ccccc1)C(C(=O)c1ccccc1)c1ccccc1 (stereo not drawn) | · | -28.7% | · | -6.0 | · | ·
O=C(Nc1cc(S(=O)(=O)N2CCOCC2)ccc1N1CCOCC1)C1CCCO1 (stereo not drawn) | 3.6% | 8.0% | -2.5 | 14.2 | -19.1 | -16.5%
C[C@@H](NC(=O)CN(c1ccccc1)S(=O)(=O)N(C)C)c1ccccc1 | · | · | · | -105.2* | · | ·

Compound activity deposited in PubChem by National Center for Advancing Translational Sciences (NCATS).
